± gives the standard deviation. In all, about 6,200 sequences were measured (“pre-steady-state target cleavage rate”: median about 0.29, highest 2% from about 2 on). Only a selection was taken, and the highest values are over-represented in it overall.
System: MIWI (PIWIL1) piRISC loaded with piRNA #1 (30 nt)
Experiment: pre-steady-state target cleavage rate (min^-1); MIWI and MILI are mouse PIWI proteins and EfPiwi is from a freshwater sponge; tags in brackets are library labels; higher = faster piRNA-guided slicing of the target
Settings: guide: piRNA #1 5'p-UGAGGUAGUAGGUUGUAUAGUAUCCAGAGG; auxiliary factor: 500 nM mouse GTSF1
Procedure, shortened: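 Reactions were run for 0–8 or 0–960 min at 33 °C in HEPES–potassium acetate buffer, combining 1 nM active affinity-purified piRISC with one synthetic guide, […] transcribed, DNA-blocked target RNA library and, in some cases, 500 nM GTSF1 partner protein. Sequencing of uncleaved targets followed, with normalisation to depth and to weakly complementary targets. Three trials were pooled, k3 was capped at 0.0001 min^-1, and the pre-steady-state cleavage rate was taken from a burst-and-steady-state fit.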
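Also: 1 nM active piRISC with 0.1 nM target library at 33 °C single turnover.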

| Sequence | pre-steady-state target cleavage rate |
| --- | --- |
| GGUGUGGUUACUAUACAACCUACUACCUCA | 1.54 ± 0.097 |
| GGUCUGGAAUACUAUACAACCUACUACCUCA | 1.83 ± 0.11 |
| GCUCUGGAUACUAUCACAACCUACUACCUCA | 1.62 ± 0.12 |
| GGACUGGAUACAUAACAACCUACUACCUCA | 0.634 ± 0.11 |
| GGAGACCAUACUAUUCUACCUACUACCUCA | 0.224 ± 0.035 |
| CCUCUCGAUACUUUACAACCUACUACCUCA | 2.13 ± 0.14 |
| GGAGACCAUACUAUACAACCUACUACCUCU [g2:g23:cont:t1U] | 1.7 ± 0.11 |
| GGAGACCAUACUUUACAACCUACUACCUCA | 1.3 ± 0.087 |
| GGAGUGGAUACUAUACAACCUACAACCUCA | 0.314 ± 0.037 |
| GGUCUGCGAUACUAUACAACCUACUACCUCA | 1.79 ± 0.071 |
| CCUCUGCGAUACUAUACAACCUACUACCUCA | 2.19 ± 0.12 |
| GCUGUGGAUACUAUACAACCUACUACCUGA | 0.776 ± 0.18 |
| CCUCUCGAUACUAUUCAACCUACUACCUCA | 2.27 ± 0.15 |
| GGACUCGAUACUAUACAACCUACUACCACA | 0.579 ± 0.063 |
| GGAGACCUAUCUAUAGAACCUAGUACCUCA | 0.0363 ± 0.0089 |
| GGUCUGGAUACAAUACAACCUAGUACCUCA | 0.562 ± 0.054 |
| GGAGACCUAUCUUUACAACCUACUACCACA | 0.129 ± 0.03 |
| CCUCUGCAUACUAUUCAACCUACUACCUCA | 2.21 ± 0.14 |
| GGAGAGGUUACUAAACAACCUACUACCUCA | 1.21 ± 0.08 |
| GCUCUGGUUACUAUUCAACCUACUACCUCA | 1.88 ± 0.12 |
| GGUCUGGAUUCUAAACAACCUACUACCUCA | 1.23 ± 0.071 |
| GCACUGGAUACAAUACAACCUACUACCUCA | 1.8 ± 0.1 |
| GGUCUGGAUACUAUUCAACCUACUACCACA | 0.506 ± 0.045 |
| GCUCUGGAUACUAUACAACCUACUACUCA | 1.64 ± 0.14 |

| Sequence | pre-steady-state target cleavage rate |
| --- | --- |
| CCUCUGCAUACUAUACAACCUACAACCUCA | 1.7 ± 0.12 |
| GCUCAGGUUACUAUACAACCUACUACCUCA | 2.01 ± 0.12 |
| GCUCUCCAUACUAUACAACCUACUACCUCA | 2.13 ± 0.13 |
| GGAGACCAUACUAAACAACCUACUACCUGA | 0.604 ± 0.08 |
| GCUCUGGAUACUAUUCAACCUACUACCACA | 1.9 ± 0.16 |
| GCUCAUGGAUACUAUACAACCUACUACCUCA | 1.98 ± 0.1 |
| GGAGUGGAUUCAAUACAACCUACUACCUCA | 1.02 ± 0.071 |
| GGACAGGAUACUAUUCAACCUACUACCUCA | 1.69 ± 0.11 |
| GGAGUGGAUACUACACAACCUACUACCUCA | 1.71 ± 0.097 |
| CCUCUGGAUACUAUACAACCUACUACUCUCA | 2.32 ± 0.16 |
| CCUCUGGAUACUAUACAACCUACUACCUA | 1.52 ± 0.096 |
| GGAGACCUAUGUAUACAUCCUAGUACCUCA | 0.00528 ± 0.0014 |
| GGAGACGAUACUAUACAACCUACUACGUGA | 0.348 ± 0.054 |
| CCUCUGGAUACUAUACAUGGUACUACCUCA | 0.0547 ± 0.0094 |
| CCUCUGGAUACUAUAUAACCUACUACCUCA | 2.07 ± 0.12 |
| GGAGACGAUACUAUACAACCUACUACCUCC [g2:g24:cont:t1C] | 1.5 ± 0.075 |
| GCUCUGGUUACUAUACAACCUACAACCUCA | 1.33 ± 0.079 |
| CCUCUGGAUACUAUACAACCUACUACCUAA | 1.9 ± 0.1 |
| GGAGACCAUACUAAUACAACCUACUACCUCA | 0.978 ± 0.08 |
| GGAGACCUAACUAUACAACCUACUACCAGA | 0.385 ± 0.062 |
| GGAGUGGAUACUAUACCAACCUACUACCUCA | 0.0192 ± 0.0054 |
| GGUCACCAUACUAUACAACCUACUACCUCA | 1.77 ± 0.11 |
| GGAGACCUAACUAUACAACAUACUACCUCA | 0.303 ± 0.036 |
| GGUCUGCAUACUAUUCAACCUACUACCUCA | 1.65 ± 0.12 |

Source: the supplement of paper PMC10338343
